Measured values published in the supplement of paper PMC3334620.
The full ranking holds about 33,000 sequences; the median of “E-score (-0.5 to 0.5)” is about -0.0014, and the highest 2% start at about 0.25. The sample holds the highest values, similar sequences and a random draw of the others, so the mix is not that of the screen.

Each sequence was assayed against T1, Cad1 (UniProt P24813) (assay: PBM E-score (8-mer binding enrichment) (E-score (-0.5 to 0.5)); higher = stronger / more preferred TF binding). Settings: protein concentration: 100 nM; construct: GST-full length.
T1 sequence: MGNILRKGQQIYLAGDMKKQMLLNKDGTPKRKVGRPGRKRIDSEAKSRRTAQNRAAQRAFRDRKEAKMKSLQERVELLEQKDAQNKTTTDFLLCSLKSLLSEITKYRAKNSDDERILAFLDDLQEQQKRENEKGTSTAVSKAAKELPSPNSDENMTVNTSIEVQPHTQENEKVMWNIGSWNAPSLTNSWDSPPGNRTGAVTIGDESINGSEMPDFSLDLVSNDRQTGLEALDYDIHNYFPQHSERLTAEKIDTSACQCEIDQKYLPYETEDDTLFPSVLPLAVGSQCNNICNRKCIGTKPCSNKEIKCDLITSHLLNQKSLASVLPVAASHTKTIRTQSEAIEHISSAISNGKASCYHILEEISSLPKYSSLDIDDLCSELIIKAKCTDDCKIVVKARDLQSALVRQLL
Procedure: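 Universal 'all 10-mer' protein binding microarrays (Agilent AMADID 015681) probed with GST-tagged S. cerevisiae TFs (full-length or DBD) made by in vitro transcription/translation (PURExpress), about 100-200 nM. Bound TF was detected with fluorescent anti-GST. Each ungapped 8-mer (which stands for itself and its reverse complement) is scored by the PBM enrichment score (E-score), a modified Wilcoxon-Mann-Whitney statistic from -0.5 to +0.5, computed with the Universal PBM Analysis Suite. Scale: above 0.35 generally sequence-specific binding.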

Sequence	PBM E-score
GTATCATA	0.288
GGCTGATA	-0.0873
ACGCGCTA	0.109
CTAATCAC	0.326
ATGTTTTC	0.268
AACTTGAA	0.109
AATCGCGA	0.196
AGCTTACA	0.351
CAGCTTCA	0.0676
AAGTGGCA	-0.0104
CTCATTCA	0.0583
ACCAAGGC	-0.0921
ATCAATTG	0.186
AACGCCTG	0.0294
ACATATTA	0.317
ATGAACGG	-0.0252
GAAATTAC	0.234
AGATACAG	0.0445
AAATAATT	0.295
GTAAGCGA	0.281
GTTAGTAA	0.422
CCTTACGA	0.00401
AATGGCCC	-0.158
CGCATTCC	-0.216
CAGACAAC	0.0003

Sequence	PBM E-score
CGGACACA	0.00739
CAAGCACG	0.152
CAAAATTA	0.187
GGTTGGTA	0.101
CTTTCAGA	0.0705
ACGTAAGC	0.287
ATAAGCGC	0.139
CCTCCATC	-0.237
CATTCGGC	-0.0238
AAATCCTC	-0.0802
GTTACAAA	0.223
AGCACTAA	0.094
CAATTCCA	-0.0425
CGCGATTC	0.268
AGTATTAA	0.0712
ACGGAACA	0.0866
AACACGAT	0.123
GCCGCGGC	0.347
AGTGGTAC	-0.103
ACAATTAT	0.267
TACTTGAA	0.0482
AAATTTTC	0.0644
GATATTAA	0.187
GTTAGCAA	0.0595
CACTTCGG	-0.0116

Sequence	PBM E-score
AGCCCATA	-0.0468
AAGATTAG	0.144
ATTGTCAA	0.084
CAAGTCCA	-0.0962
CCCCTATA	-0.144
GTGTAATA	0.194
ATATTAAG	0.115
GCATTCAA	0.0687
CAATTTTA	0.27
GTATCAAA	0.142
CCAAATAA	0.15
GACCAAGC	0.0511
GTGACAAA	0.229
ACAAGAAC	0.251
ATATCGCA	-0.0511
ACTGTCGA	0.0753
ACTTTCTA	-0.028
CGTATTAA	0.0596
ACAGACAC	0.122
AGAGCCGG	-0.167
AGAACAAA	0.247
AGAATTAT	0.191
AGTTCAGA	-0.104
CGCGTTAC	0.139
CTGGCTGC	-0.0751

Sequence	PBM E-score
CGAAAAGC	-0.143
CAACGATA	0.174
CTAATCTA	0.0215
CACTTAAC	0.00927
AGAGTATC	-0.0123
CATAAATA	0.171
GTGTCACA	0.252
ATTCCGCA	-0.0887
AAAGAACA	0.0562
CCGTAATA	0.113
CACGCCTC	-0.0988
GCGATTAA	0.123
GGAGCGCC	-0.252
AATATTAG	0.213
ATCGTGCC	0.102
AAGTTGGG	-0.0322
GGACGTTA	0.0449
GACCGATC	-0.128
GTAATTAC	0.33
CGAAAATA	0.163
ATTAATAC	0.199
ATGACATC	0.232
GGTGATTA	0.236
GTTTGAAA	0.113
CAGAGACC	-0.145

Sequence	PBM E-score
GTCTGCTA	0.218
CGATTCTC	0.0405
GTCGCGAC	0.391
ACAGAAAG	-0.0964
TAATTTGA	0.106
ATATTAAT	0.368
ATTCCCGA	-0.241
TCGGAACA	0.268
AGCAATCA	0.216
CACTAATC	0.262
GAATCAAC	0.264
TAAGTCCA	0.0496
CAGGTCTC	-0.164
AATTATCG	0.247
AACTAATT	0.217
TCCCGCGA	0.0875
GTCTACAC	0.0321
TAAATTTA	0.154
CAATATAG	0.101
CTAATCAG	0.227
ACGTTGGG	0.0171
AAACTTAC	0.0226
GTAAGGAC	-0.19
AATCGAAG	0.182
ATGTAACC	-0.0284

Sequence	PBM E-score
TACCGCGA	0.172
CATAATCA	0.175
CCATAAGA	-0.0777
ACTTCCAC	0.00186
ATATTCAA	0.144
CATCGTGC	0.162
AAACGTTG	-0.0452
AGTAAGCG	0.338
ATGTAAGG	0.0288
CCCTCCCG	-0.226
AATTCGGC	-0.0493
CAGAAGAC	0.0287
CTTGCAAA	0.105
CAGTTATA	-0.0494
CCCGTTCG	0.016
GTAATCTA	0.268
CAACATAC	0.132
CGCGTACA	-0.008
CCAGAAGC	-0.248
ACACGAAG	0.0492
AGAGTTGG	-0.0857
CTGTCCGA	0.189
CTGAGTAC	-0.06
CCTAATAG	-0.0644
ATTGATTA	0.286

Sequence	PBM E-score
GAGGTGGC	-0.149
GATTAACC	0.02
CTTCGCGA	0.143
CGACAAAA	0.136
AGCATATC	0.025
AAATAGTG	0.258
GCTGACTA	0.335
CCGGAAAC	0.125
AGAAAAGA	-0.0414
ACTCGAGA	-0.0156
AATAATTC	0.18
CCTAGTCA	-0.0765
TCAGCTGA	0.31
GTTGTTAA	0.259
CGCAACGA	-0.00619
ACTACTGC	-0.0336
GGCTGGTA	-0.18
CACAAATC	0.126
ATGCATTA	0.265
CGTTGCTA	0.103
GAAATTAA	0.295
AATCGATC	0.215
ACCTTCAT	-0.0561
ACGTAATC	0.286
GTTGCTGA	0.111

Sequence	PBM E-score
AAAGCCTC	-0.186
TACGCTGA	0.275
AATTTATG	0.229
CTGGACGC	0.069
ATTGATTC	0.12
CGCGCGGC	0.261
CGTAATTA	0.249
CAATTTTC	0.125
AGAATTCG	0.051
ATCTTTCC	0.0734
GCTAATTA	0.306
GCTTATAA	0.235
CAATTTAA	0.156
GCACGTGC	0.32
CTATATTA	0.241
ATCTCGCG	0.256
AGCGTGAG	-0.0272
AACGTAAC	-0.00693
AGCGGACC	-0.113
AAGTCTAG	-0.155
ATAAATAG	0.121
GACGGAGA	0.038
CGACCATA	-0.0443
ATGATTAC	0.192
AAGCCGGC	0.149

Sequence	PBM E-score
CTCCGGAC	0.00021
AGACCTAT	0.111
ATTGAGTC	0.0114
ATTGTCAC	0.0726
AGCGCTTC	0.122
CGTGATCA	0.123
TAATACTA	0.303
ATAACGAA	0.258
GAACATAC	0.0334
CTAGTTGC	0.0214
AGTAATTA	0.283
GACAGATA	0.0715
ACTGACTA	0.116
CGAGCTTA	0.214
AGGTCCCG	-0.0309
TAATATTA	0.424
ACATAATG	0.172
GACACTGC	-0.0407
CCCGCCGC	-0.0389
